# Assay results reported in PubChem BioAssay AID624351 (Southern Research Specialized Biocontainment Screening …, 2012).
# About 1,400 (58%) of roughly 2,400 compounds were called active. So high a share suggests a set chosen from earlier hits. Some of the results follow. A number with no mark means an inactive call.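 The calls were made as follows: active = inhibition of 30% or more at any tested dose; inconclusive = primary hits over the limit that were never retested; inactive = the rest.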
# Experiment: coupled detection enzyme interference, dose response, artefact control for MgcRacGAP inhibitor project, biochemical, coupled enzyme counter-screen (AID 624351);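 also: signal is the ADP detection kit reading of free GDP without any GAP enzyme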;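 as to inhibition: 0% = median positive control wells and 100% = median negative control wells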
# Details: ADP Hunter coupled enzyme counter-screen, fluorescence, no MgcRacGAP; series mostly up to 80 µM; inhibition: at the top concentration
SMILES,IC50,inhibition
CCOC(=O)c1sc(/N=C/c2ccc(O)cc2O)cc1C,24.7 µM (active),–
Nc1ccc(OCCc2ccccc2)cc1,37.5 µM (active),–
COc1ccc2nc3cc(Cl)ccc3c(Nc3ccc(O)c(CN4CCN(C)CC4)c3)c2c1,82 µM (active),–
Brc1ccccc1OCCCCCN1CCOCC1,–,15.5%
O=C(Oc1ccc2c(c1)OCO2)c1ccncc1,–,20%
COC(=O)c1ccc(CNC(=O)COC(=O)/C=C/c2ccc(O)c(OC)c2)cc1,31 µM (active),–
Cc1ccc(OCCCCNC(C)(C)C)c([N+](=O)[O-])c1,–,20.2%
CCN(CC)c1ccc(C(=C2C=CC(=[N+](CC)CC)C=C2)c2ccc(N(CC)CC)cc2)cc1,45.3 µM (active),–
CC(=O)N1CCN(c2ccc(NCc3ccccc3)cc2)CC1,8.44 µM (active),–
Cc1ccn2c(Nc3ccc4c(c3)OCO4)c(-c3ccc(O)cc3)nc2c1,32.4 µM (active),–
COc1cc(/C=C/C(=O)OCC(=O)c2ccc[nH]2)ccc1O,25.9 µM (active),–
O=c1[nH][nH]cc1C=Nc1cc(Cl)ccc1O,46 µM (active),–
Oc1ccc(Cc2ccccc2Cl)c(O)c1,60.2 µM (active),–
O=C(O)c1ccc(N/N=C/c2c[nH]c3ccccc23)cc1,47.5 µM (active),–
COc1cc(NC(C)CCCNC(C)C)c2ncccc2c1OC (centres undefined),–,4.79%
COCCNC(=O)COc1ccc(Nc2ccccc2)cc1,62.8 µM (active),–
CSc1ccc(/C=N/Nc2cccc(C(=O)O)c2)cc1,–,8.61%
Cn1c(=O)c2[nH]c(=S)n(Cc3ccccc3)c2n(C)c1=O,18.4 µM (active),–
CN(C)c1ccc(Nc2ccc([N+](=O)[O-])cn2)cc1,70.9 µM (active),–
Cc1ccc(NCc2ccco2)cc1C,–,-4.65%
COc1ccc(NC(=O)Cn2nnc(C(=O)NCc3cccs3)c2N)cc1Cl,–,2.52%
Cc1ccc(NC(=O)CN(C)C2CCCCC2)cc1Cl,–,12.6%
CCOc1ccc(C2NC(=O)C(C#N)=C(S)N2c2ccc(C)cc2)cc1OC (centres undefined),–,3.45%
COc1cc(/C=N/NC(=O)C(=O)NCC2CCCO2)ccc1O (centres undefined),31.2 µM (active),–
COc1cc(/C=C/C(=O)OCC(=O)NC2CCS(=O)(=O)C2)ccc1O (centres undefined),43.2 µM (active),–
COc1ccccc1C1Nc2cccc3cccc(c23)N1,51.6 µM (active),–
CNc1c2cccc(C)c2nc2c(C(=O)NCCN(C)C)cccc12,–,19.5%

SMILES,IC50,inhibition
C=CCc1cc(C=Nc2ccc(N3CCOCC3)cc2)cc(OCC)c1O,14.6 µM (active),–
C/C(=N\Nc1cccc2cccnc12)c1ccc[nH]1,–,20.1%
COc1cc(Sc2ccc(C)cc2)c(OC)cc1N,22.5 µM (active),–
CSCCOC(=O)C1=C(C)Nc2ccc(C)cc2S1,35.6 µM (active),–
O=C(O)CCN1C(=O)/C(=C/c2ccc(-c3nc4ccccc4s3)o2)SC1=S,–,-0.68%
COc1ccc(C2NC(c3ccc(OC)cc3OC)C(C)C(=O)C2C)c(OC)c1 (centres undefined),–,19.7%
C=CCc1cc(Cl)ccc1OCCn1ccnc1,–,-0.57%
COc1ccc(/C=N/Nc2ccccn2)cc1O,81.8 µM (active),–
O=c1oc2ccccc2c2c1C(c1ccc(Cl)cc1)Nc1ccc3ccccc3c1-2 (centres undefined),–,2.98%
COc1ccc(NC2CCCN(C(=O)CCN3Cc4ccccc4C3=O)C2)cc1 (centres undefined),63 µM (active),–
CCN(CC)CCOCCOc1ccc(Cl)c2ccccc12,–,15%
O=[N+]([O-])c1ccc(N2CCN(CCOCCO)CC2)c([N+](=O)[O-])c1,–,16%
CCc1nnc(N/N=C/c2c(C)[nH]c3ccccc23)n1N,45.9 µM (active),–
Cc1cc(-c2n[nH]c(=S)n2/N=C/c2cccs2)n[nH]1,78.7 µM (active),–
COc1ccc2c3c(cccc13)N(C)N=C2C,–,1.94% [at 40 µM]
OCCN1CCN(CC(O)COC(c2ccc(F)cc2)c2ccc(F)cc2)CC1 (centres undefined),–,18.1%
CCc1cc(/C(Cc2csc(C)n2)=N/O)c(O)cc1O,33.2 µM (active),–
Oc1ccc(Br)cc1C=Nc1ccc2c3c(cccc13)CC2,79.9 µM (active),–
S=c1[nH]nc(-c2cccs2)n1/N=C/c1cccs1,59.7 µM (active),–
c1ccc(CNC23CC4CC(CC(C4)C2)C3)nc1,–,17.5%
CCn1c2ccccc2c2cc(NC(=O)CNC)ccc21,–,22.4%
O=C1ON=C(c2ccccc2)/C1=C/c1ccco1,–,-3.67%
CCCS(=O)(=O)N1CCN(CC2CC3C=CC2C3)CC1 (centres undefined),–,14.7%
O=C(CN1CCN(c2ncccn2)CC1)N1CCCC1,–,10.6%
COc1cc(/C=N/Nc2ccccn2)cc(OC)c1O,28.6 µM (active),–
COc1ccc(N2C(S)=C(C#N)C(=O)NC2c2ccco2)cc1 (centres undefined),–,6.86%
CCN(CC)S(=O)(=O)c1cccc(C(=O)N/N=C/c2ccc(OC)c(O)c2)c1,81.2 µM (active),–
